This is an account of results in the supplement of paper PMC9262897, “Low-cost anti-mycobacterial drug discovery using engineered E. coli” (Nature Communications, 2022).

Where a name gives a salt, the structure may show the parent alone. ± gives the standard deviation of the averaged measurements.

Assay in all cases: growth (OD600 after 10 h); higher = more growth (less inhibition)
Test [1] relates to E. coli TESEC Alr+ wild-type control. Particulars: compound 0.1 mM; raw OD600 reference: median of DMSO wells 0.241, cell-free background 0.041. As for the experimental part: (§1)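 TESEC Mtb Alr E. coli, or the Alr+ wild-type control, in 384-well plates with Prestwick library compounds at 0.1 mM and 1% DMSO, across arabinose induction levels of 1E3 to 1E7 nM. Growth is read as OD600 after 10 h at 37 °C in triplicate biological replicates.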

Test [2] deals with E. coli TESEC Mtb Alr. Particulars: compound 0.1 mM. As for the experimental part:
as §1

Test [3] relates to E. coli TESEC Mtb Asd. The note with it: compound 0.1 mM. As for the experimental part:
(§2)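 TESEC E. coli strains in which the native enzyme is deleted and replaced by arabinose-inducible Mtb Asd, DapB, CysH or TrpD, each grown in its selective medium. Strains were screened against the Prestwick library at 0.1 mM and 1% DMSO in 384-well format at low and high arabinose induction. Growth is read as OD600 after 10 h in triplicate.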

Test [4] concerns E. coli TESEC Mtb DapB. The note with it: compound 0.1 mM. The method, then:
as §2

In test [5] the test system is E. coli TESEC Alr+ wild-type control. Particulars: compound 0.1 mM; raw OD600 reference: median of DMSO wells 0.49, cell-free background 0.052. The method, then:
(§3)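 TESEC Mtb Alr E. coli (ΔaraC ΔtolC ΔentC Δalr ΔdadX, arabinose-inducible Mtb Alr) or the Alr+ wild-type control strain, grown in defined M9-fructose medium without D-alanine in 96-well plates with Prestwick library compounds at 0.1 mM and 1% DMSO. Low Alr induction is 0.1 µM arabinose and high induction is 10 mM arabinose.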

Test [6] has as its system E. coli TESEC Mtb Alr. Particulars: compound 0.1 mM. As for the experimental part: as §3
This is another data set of the same source.

The mark [7] stands for this setting: arabinose 1000 nM, raw OD600 reference: median of DMSO wells 0.294, cell-free background 0.041.
Setting [8] is: arabinose 10000 nM, raw OD600 reference: median of DMSO wells 0.264, cell-free background 0.041.
[9] abbreviates: arabinose 100000 nM, raw OD600 reference: median of DMSO wells 0.201, cell-free background 0.041.
[10] abbreviates: arabinose 1000000 nM, raw OD600 reference: median of DMSO wells 0.193, cell-free background 0.041.
Where [11] appears, read: arabinose 10000000 nM, raw OD600 reference: median of DMSO wells 0.146, cell-free background 0.041.
Where [12] appears, read: arabinose induction (level): High, raw OD600 reference: median of DMSO wells 0.331, cell-free background 0.041.
[13] abbreviates: arabinose induction (level): Low, raw OD600 reference: median of DMSO wells 0.417, cell-free background 0.041.
Setting [14] is: arabinose induction (level): High, raw OD600 reference: median of DMSO wells […], cell-free background 0.041.
[15] abbreviates: arabinose induction (level): Low, raw OD600 reference: median of DMSO wells 0.227, cell-free background 0.041.
Where [16] appears, read: arabinose 100 nM, raw OD600 reference: median of DMSO wells 0.413, cell-free background 0.052.
[17] abbreviates: arabinose 10000000 nM, raw OD600 reference: median of DMSO wells […], cell-free background 0.052.

`Cc1ncc(CO)c(CO)c1O` [Pyridoxine hydrochloride]: the growth in test [1] was 0.258 ± 0.0075; in test [2] (setting [7]), 0.302 ± 0.013; in test [2] (setting [8]), 0.2532 ± 0.0016; in test [2] (setting [9]) it was 0.238 ± 0.034; in test [2] (setting [10]), 0.174 ± 0.0032; in test [2] (setting [11]) it was 0.168 ± 0.017. Further, the growth was 0.344 ± 0.1 in test [3] (setting [12]); 0.37 ± 0.022 in test [3] (setting [13]); 0.215 ± 0.011 in test [4] (setting [14]); 0.239 ± 0.04 in test [4] (setting [15]); 0.544 ± 0.025 in test [5]; 0.428 ± 0.0097 in test [6] (setting [16]). Further, the growth in test [6] (setting [17]) turned out to be 0.32 ± 0.013.
For the compound `CCCCCCCCCCCCCCCC[N+](C)(C)CCN(Cc1ccc(OC)cc1)c1ncccn1` [Thonzonium bromide], the growth in test [1] was 0.0453 ± 0.0014; in test [2] (setting [7]), 0.08477 ± 0.00045; in test [2] (setting [8]), 0.0958 ± 0.0043; in test [2] (setting [9]) it was 0.0909 ± 0.0047; in test [2] (setting [10]), 0.0447 ± 0.003; in test [2] (setting [11]), 0.0932 ± 0.0021. Also, the growth turned out to be 0.0571 ± 0.0024 in test [3] (setting [12]); 0.059 ± 0.0013 in test [3] (setting [13]); 0.05637 ± 0.00046 in test [4] (setting [14]); 0.0589 ± 0.002 in test [4] (setting [15]); 0.0464 ± 0.00035 in test [5]; 0.226 ± 0.15 in test [6] (setting [16]). In test [6] (setting [17]), this compound gave a growth of 0.112 ± 0.01.
Consider `CCCN(CCC)C(=O)C(CCC(=O)O)NC(=O)c1ccccc1` (stereo unspecified) [Proglumide], for which the growth in test [1] was determined as 0.255 ± 0.0056; in test [2] (setting [7]), 0.282 ± 0.036; in test [2] (setting [8]) it was 0.29 ± 0.017; in test [2] (setting [9]), 0.22 ± 0.025; in test [2] (setting [10]), 0.188 ± 0.0035; in test [2] (setting [11]) it was 0.17 ± 0.0066. In addition, the growth in test [3] (setting [12]) turned out to be 0.318 ± 0.075; in test [3] (setting [13]), 0.368 ± 0.053; in test [4] (setting [14]) it was 0.205 ± 0.018; in test [4] (setting [15]), 0.246 ± 0.019; in test [5] it was 0.477 ± 0.079; in test [6] (setting [16]) it was 0.415 ± 0.021. This compound also gave a growth in test [6] (setting [17]) of 0.376 ± 0.033.
On to `COc1cc2nc(N3CCN(C(=O)C4CCCO4)CC3)nc(N)c2cc1OC` (stereo unspecified) [Terazosin hydrochloride], for which the growth in test [1] was found to be 0.208 ± 0.008; in test [2] (setting [7]), 0.292 ± 0.0061; in test [2] (setting [8]) it was 0.2762 ± 0.00084; in test [2] (setting [9]) it was 0.139 ± 0.0052; in test [2] (setting [10]), 0.138 ± 0.0066; in test [2] (setting [11]) it was 0.144 ± 0.0038. Moreover, the growth in test [3] (setting [12]) amounted to 0.215 ± 0.012; in test [3] (setting [13]) it was 0.431 ± 0.0086; in test [4] (setting [14]), 0.222 ± 0.02; in test [4] (setting [15]) it was 0.219 ± 0.012; in test [5], 0.443 ± 0.035; in test [6] (setting [16]) it was 0.407 ± 0.01. The growth in test [6] (setting [17]) was 0.259 ± 0.019.
Take `Cc1ccnc(NS(=O)(=O)c2ccc(N)cc2)n1` [Sulfamerazine]: the growth was 0.245 ± 0.0069 in test [1]; 0.293 ± 0.013 in test [2] (setting [7]); 0.229 ± 0.0029 in test [2] (setting [8]); 0.211 ± 0.0032 in test [2] (setting [9]); 0.154 ± 0.0069 in test [2] (setting [10]); 0.133 ± 0.004 in test [2] (setting [11]). Besides, the growth in test [3] (setting [12]) turned out to be 0.437 ± 0.023; in test [3] (setting [13]), 0.4484 ± 0.0033; in test [4] (setting [14]), 0.21 ± 0.0031; in test [4] (setting [15]), 0.228 ± 0.018; in test [5], 0.515 ± 0.075; in test [6] (setting [16]), 0.42 ± 0.0052. In test [6] (setting [17]), this compound gave a growth of 0.334 ± 0.0087.
For `C[C@@H]1C[C@H]2[C@@H]3CCC4=CC(=O)C=C[C@]4(C)[C@@]3(Cl)[C@@H](O)C[C@]2(C)[C@@]1(OC(=O)c1ccco1)C(=O)CCl` [Mometasone furoate], the growth amounted to 0.203 ± 0.0057 in test [1]; 0.259 ± 0.031 in test [2] (setting [7]); 0.223 ± 0.011 in test [2] (setting [8]); 0.161 ± 0.0059 in test [2] (setting [9]); 0.0878 ± 0.0027 in test [2] (setting [10]); 0.152 ± 0.013 in test [2] (setting [11]). The growth in test [3] (setting [12]) came out at 0.198 ± 0.049; in test [3] (setting [13]), 0.329 ± 0.082; in test [4] (setting [14]), 0.297 ± 0.12; in test [4] (setting [15]), 0.212 ± 0.06; in test [5], 0.498 ± 0.036; in test [6] (setting [16]), 0.415 ± 0.013. The growth in test [6] (setting [17]) turned out to be 0.244 ± 0.0054.
`CC(C)(C)NC(=O)[C@@H]1CN(Cc2cccnc2)CCN1C[C@@H](O)C[C@@H](Cc1ccccc1)C(=O)N[C@H]1c2ccccc2C[C@H]1O` [Indinavir sulfate]: the growth in test [1] turned out to be 0.2105 ± 0.00051; in test [2] (setting [7]), 0.293 ± 0.014; in test [2] (setting [8]) it was 0.241 ± 0.0041; in test [2] (setting [9]), 0.221 ± 0.02; in test [2] (setting [10]), 0.149 ± 0.0054; in test [2] (setting [11]) it was 0.139 ± 0.004. In addition, the growth in test [3] (setting [12]) came out at 0.239 ± 0.05; in test [3] (setting [13]) it was 0.403 ± 0.025; in test [4] (setting [14]) it was 0.216 ± 0.0067; in test [4] (setting [15]), 0.286 ± 0.022; in test [5], 0.558 ± 0.12; in test [6] (setting [16]), 0.422 ± 0.014. Also, the growth in test [6] (setting [17]) worked out at 0.281 ± 0.01.
